The text below walks through data of PubChem BioAssay (EPA / NIEHS).

Results filed as inconclusive are left out. Calls of active or inactive are those of the source. Rule for the calls: active = hit-call score of the fitted dose curve at least 0.9, where 1 is the maximum; inconclusive = response in the unintended direction; inactive = score below 0.9.

Chain of Nuclear receptor subfamily 1 group I member 2 (Homo sapiens) (O75469 whole entry, looked up): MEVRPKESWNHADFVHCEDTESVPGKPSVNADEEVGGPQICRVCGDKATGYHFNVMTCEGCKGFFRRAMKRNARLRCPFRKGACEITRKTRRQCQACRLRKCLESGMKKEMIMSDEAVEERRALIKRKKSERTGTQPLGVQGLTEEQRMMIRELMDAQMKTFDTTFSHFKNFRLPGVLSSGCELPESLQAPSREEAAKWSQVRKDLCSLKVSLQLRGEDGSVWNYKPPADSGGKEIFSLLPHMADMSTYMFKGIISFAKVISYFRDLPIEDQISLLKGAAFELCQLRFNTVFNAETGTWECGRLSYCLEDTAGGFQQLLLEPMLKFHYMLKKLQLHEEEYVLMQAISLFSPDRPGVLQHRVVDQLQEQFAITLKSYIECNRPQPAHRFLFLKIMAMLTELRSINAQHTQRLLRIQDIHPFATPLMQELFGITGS
Chain of guinea pig Sigma Receptor, Non-selective Binding, SIGMAR1 (gene 100135589) (Q60492 whole entry, looked up): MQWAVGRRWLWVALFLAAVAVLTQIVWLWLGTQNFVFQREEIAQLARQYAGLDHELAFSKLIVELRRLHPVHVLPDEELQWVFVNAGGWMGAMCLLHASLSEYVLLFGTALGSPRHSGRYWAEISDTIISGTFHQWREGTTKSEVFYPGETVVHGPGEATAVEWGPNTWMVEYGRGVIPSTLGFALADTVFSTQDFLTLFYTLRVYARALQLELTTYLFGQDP
Chain of Peroxisome proliferator-activated receptor gamma (Homo sapiens) (P37231 whole entry, looked up): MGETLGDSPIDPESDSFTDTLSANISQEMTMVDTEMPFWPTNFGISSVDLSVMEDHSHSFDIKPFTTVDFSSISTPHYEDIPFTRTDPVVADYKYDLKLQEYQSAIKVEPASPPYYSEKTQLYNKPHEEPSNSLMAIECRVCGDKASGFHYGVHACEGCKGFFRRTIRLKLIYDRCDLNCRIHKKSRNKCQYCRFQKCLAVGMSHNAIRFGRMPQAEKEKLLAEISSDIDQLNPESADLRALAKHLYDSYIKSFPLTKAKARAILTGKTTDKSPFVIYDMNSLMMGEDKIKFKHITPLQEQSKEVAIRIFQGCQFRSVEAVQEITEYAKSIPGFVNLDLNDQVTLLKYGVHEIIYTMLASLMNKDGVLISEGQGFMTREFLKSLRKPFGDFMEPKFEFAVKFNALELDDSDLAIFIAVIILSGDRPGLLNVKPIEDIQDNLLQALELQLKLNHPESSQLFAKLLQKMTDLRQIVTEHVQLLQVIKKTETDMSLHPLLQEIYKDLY
Chain of human Peroxisome Proliferator-activated Receptor alpha (PPARa), PPARA (gene 5465) (Q07869 whole entry, looked up): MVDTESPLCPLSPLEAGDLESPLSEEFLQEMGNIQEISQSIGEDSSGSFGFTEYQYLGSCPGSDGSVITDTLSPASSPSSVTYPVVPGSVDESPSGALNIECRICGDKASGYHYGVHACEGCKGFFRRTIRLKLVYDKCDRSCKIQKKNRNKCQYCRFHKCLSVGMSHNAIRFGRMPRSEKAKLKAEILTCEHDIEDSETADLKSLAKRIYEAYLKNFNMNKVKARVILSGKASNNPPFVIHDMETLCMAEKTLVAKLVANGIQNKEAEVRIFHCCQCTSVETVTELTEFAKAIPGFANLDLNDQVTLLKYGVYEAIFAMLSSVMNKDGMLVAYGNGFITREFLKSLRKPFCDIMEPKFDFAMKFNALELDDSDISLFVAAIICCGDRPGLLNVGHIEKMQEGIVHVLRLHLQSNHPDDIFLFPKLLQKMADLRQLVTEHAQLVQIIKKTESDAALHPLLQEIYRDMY
Chain of mouse Estrogen Receptor alpha (Era), Esr1 (gene 13982) (P19785 whole entry, looked up): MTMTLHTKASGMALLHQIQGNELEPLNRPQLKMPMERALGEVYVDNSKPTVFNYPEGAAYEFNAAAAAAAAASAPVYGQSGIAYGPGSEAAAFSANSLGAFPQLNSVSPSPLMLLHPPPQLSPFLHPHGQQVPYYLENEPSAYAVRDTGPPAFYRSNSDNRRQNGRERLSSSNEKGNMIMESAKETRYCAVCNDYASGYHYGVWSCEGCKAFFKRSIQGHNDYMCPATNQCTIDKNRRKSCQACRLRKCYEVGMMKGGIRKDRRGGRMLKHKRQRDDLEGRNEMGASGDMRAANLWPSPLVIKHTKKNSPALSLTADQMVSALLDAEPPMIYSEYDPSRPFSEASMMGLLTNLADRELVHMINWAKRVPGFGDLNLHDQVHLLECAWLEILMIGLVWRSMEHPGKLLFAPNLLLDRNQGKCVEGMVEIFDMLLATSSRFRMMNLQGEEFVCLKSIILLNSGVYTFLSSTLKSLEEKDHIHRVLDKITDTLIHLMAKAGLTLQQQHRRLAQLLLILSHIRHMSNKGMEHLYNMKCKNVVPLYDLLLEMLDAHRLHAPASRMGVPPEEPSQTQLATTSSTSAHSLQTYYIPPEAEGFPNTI

The target of one test is human Peroxisome Proliferator-activated Receptor alpha (PPARa), PPARA (gene 5465) (UniProt Q07869). Kind of test: NVS_NR_hPPARa: NovaScreen (NVS) Nuclear Receptor Binding Assay for human Peroxisome Proliferator-activated Receptor alpha (PPARa) (AID 2283359).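 Note: activity means loss of TR-FRET signal versus DMSO baseline.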 The gist of the method:
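Loss of TR-FRET binding signal relative to DMSO was measured 1 h after chemical addition to extracted receptor protein. Chemicals were first tested in duplicate at 25 uM, and actives were followed up in concentration series.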
Turning to `COc1cc(C(C)C)c2c(c1)S(=O)(=O)N(COc1cc(=O)n3cccc(OCCN4CCCCC4)c3n1)C2=O`, the molecule was called inactive.
The term AC50 denotes the midpoint of the concentration-response curve, whichever way the signal moves. Consider `C=CCc1cc(S(=O)(=O)c2ccc(O)c(CC=C)c2)ccc1O`, for which the AC50 is 25 µM (active).
Take `O=C(O)c1ccc2c(c1)nc(C(=O)NC1CCN(C3CC3)CC1)n2Cc1cc(-c2ccc(Cl)s2)on1`: the outcome was inactive.
On the same count and under the same terms, for `Cc1ncc([C@@H](CCCCCCc2ccc3c(n2)NCCC3)CC(=O)O)cn1` the value was “inactive”.
Same read-out and setting: for `CCCCCCCCCCCCCCCCOS(=O)(=O)O` the value was “inactive”.

In another test the target is PGR (gene 5241) (UniProt P06401). The experiment in a line: NVS_NR_hPR: NovaScreen (NVS) Nuclear Receptor Binding Assay for human Progestron Receptor (PR) (AID 2283360).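 Note: active means loss of bound radioligand signal versus DMSO baseline.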 In a few lines: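 T47D lysate; tritiated or iodinated radioligand; scintillation count at 18 h. DMSO = negative control/baseline. Primary: 25 uM, duplicate. Secondary: concentration series for actives.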
Chain of PGR (gene 5241) (P06401 whole entry, looked up): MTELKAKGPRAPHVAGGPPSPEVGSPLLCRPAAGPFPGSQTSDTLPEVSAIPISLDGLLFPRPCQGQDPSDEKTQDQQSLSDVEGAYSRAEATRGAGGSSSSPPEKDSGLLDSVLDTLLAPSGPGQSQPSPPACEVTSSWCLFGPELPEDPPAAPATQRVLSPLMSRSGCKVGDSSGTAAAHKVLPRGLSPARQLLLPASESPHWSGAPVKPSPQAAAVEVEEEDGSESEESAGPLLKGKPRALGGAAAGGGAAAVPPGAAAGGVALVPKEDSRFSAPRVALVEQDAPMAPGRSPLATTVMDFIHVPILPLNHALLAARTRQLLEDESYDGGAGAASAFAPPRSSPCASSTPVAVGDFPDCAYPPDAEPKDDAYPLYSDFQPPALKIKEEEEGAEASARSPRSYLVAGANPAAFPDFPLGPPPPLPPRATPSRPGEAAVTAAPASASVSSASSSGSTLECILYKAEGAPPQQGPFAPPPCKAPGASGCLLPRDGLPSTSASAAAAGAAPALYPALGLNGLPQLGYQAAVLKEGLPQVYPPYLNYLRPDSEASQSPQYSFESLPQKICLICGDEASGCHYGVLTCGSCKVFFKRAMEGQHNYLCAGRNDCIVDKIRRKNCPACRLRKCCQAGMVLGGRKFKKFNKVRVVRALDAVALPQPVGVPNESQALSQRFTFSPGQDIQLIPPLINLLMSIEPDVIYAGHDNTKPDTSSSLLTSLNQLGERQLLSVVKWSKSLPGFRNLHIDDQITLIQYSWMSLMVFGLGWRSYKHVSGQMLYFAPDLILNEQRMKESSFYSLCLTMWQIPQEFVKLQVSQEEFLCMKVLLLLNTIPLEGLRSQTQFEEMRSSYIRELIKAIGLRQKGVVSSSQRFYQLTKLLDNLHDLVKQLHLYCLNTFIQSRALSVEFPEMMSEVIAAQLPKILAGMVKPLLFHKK
Regarding `CCCOc1ccc(S(=O)(=O)N2CCN(CC)CC2)cc1-c1nc2c(CC)n(Cc3ccccn3)nc2c(=O)[nH]1`, the call was inactive.
The same measure, in the same setting: for `CCc1cccc(CC)c1N` the value was “inactive”; for `OCc1ccccc1`, “inactive”.
For the molecule `O=C(O)[C@H](O)[C@@H](O)C(=O)O`, the result was inactive.

The target in another test is Nuclear receptor subfamily 1 group I member 2 (Homo sapiens) (UniProt O75469). Kind of test: NVS_NR_hPXR: NovaScreen (NVS) Nuclear Receptor Binding Assay for human Pregnane X Receptor (PXR) (AID 2283365).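 Note: a drop in FRET signal versus DMSO baseline means the compound binds.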 The gist of the method:
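Read-out: TR-FRET, human PXR, 2 h post-dosing, cell-free. Loss of signal vs DMSO taken as binding activity; 25 uM primary, concentration series secondary.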
Turning to `CCN(CC)C(=S)SSC(=S)N(CC)CC`, the AC50 is 0.7 µM (active).
Take `Cc1nc(-c2ccccn2)ncc1C(=O)Nn1cc(C)c2cc(F)ccc21`: the outcome was inactive.
Consider `OCCOCCOCCO`, for which the AC50 is 0.108 µM (active).
In the case of `CCCCCCCCCCCCCCCCOS(=O)(=O)O`, the AC50 is 12.5 µM (active).

Another test has as its target guinea pig Sigma Receptor, Non-selective Binding, SIGMAR1 (gene 100135589) (UniProt Q60492). The experiment in a line: NVS_OR_gSIGMA_NonSelective: NovaScreen (NVS) Nuclear Receptor Binding Assay for guinea pig Sigma Receptor, Non-selective Binding (AID 2283367). In a few lines: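 Guinea pig brain membrane sigma sites were labelled with a radioligand, and bound radioactivity was counted after filtration 1 h post-dose. Compounds were screened at 25 uM in duplicate, then retested as concentration series when active.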
Consider `CCN(CC)C(=S)SSC(=S)N(CC)CC`, for which the AC50 is 25 µM (active).
As to `CCCCC(CC)C(=O)OCCOCCOCCOC(=O)C(CC)CCCC` (stereo not given), the molecule was called inactive.
For the molecule `Cc1ncc([C@@H](CCCCCCc2ccc3c(n2)NCCC3)CC(=O)O)cn1`, the AC50 is 14.5 µM (active).

Another test concerns guinea pig Dopamine Transporter (DAT), gene 100714898. Kind of test: NVS_TR_gDAT: NovaScreen (NVS) Transporter Assay for guinea pig Dopamine Transporter (DAT) (AID 2283369).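 Note: active compounds lower bound radioligand signal relative to DMSO.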 In a few lines: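 Primary pass: duplicate wells at 25 uM, threshold e.g. 30% inhibition. Follow-up: singleton concentration-response, highest 50 uM. Radioligand binding on guinea pig striatal membranes, 2 h, filtration scintillation detection.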
For `COc1cc(C(C)C)c2c(c1)S(=O)(=O)N(COc1cc(=O)n3cccc(OCCN4CCCCC4)c3n1)C2=O`, the AC50 is 4.1 µM (active).
Take `CCN(CC)C(=S)SSC(=S)N(CC)CC`: the molecule was classed as inactive.
On to `C=CCc1cc(S(=O)(=O)c2ccc(O)c(CC=C)c2)ccc1O`, for which the AC50 was 13.2 µM (active).

The target in a further test is Peroxisome proliferator-activated receptor gamma (Homo sapiens) (UniProt P37231). Kind of test: NVS_NR_hPPARg: NovaScreen (NVS) Nuclear Receptor Binding Assay for human Peroxisome Proliferator-activated Receptor gamma (PPARg) (AID 2283370). The gist of the method:
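Extracted receptor protein, cell-free; compound incubated 2 h then fluorescence polarization read. Baseline: DMSO. Actives from 25 uM duplicate screen re-run across concentrations.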
As for `COc1cc(C(C)C)c2c(c1)S(=O)(=O)N(COc1cc(=O)n3cccc(OCCN4CCCCC4)c3n1)C2=O`, the AC50 was 6.25 µM (active).
On the same count and under the same terms, for `C=CCc1cc(S(=O)(=O)c2ccc(O)c(CC=C)c2)ccc1O` the value was 0.621 µM (active).
Consider `OCc1ccccc1`, for which the call was inactive.
The same measure, in the same setting: next, `Cc1ncc([C@@H](CCCCCCc2ccc3c(n2)NCCC3)CC(=O)O)cn1`: “inactive”.
For the molecule `CCCCCCCCCCCCCCCCOS(=O)(=O)O`, the half-maximal activity concentration (AC50) was 1.64 µM (active).
As to `c1ccc2c(c1)-c1cccc3c1c-2cc1ccccc13`, the call was inactive.

A further test addresses mouse Estrogen Receptor alpha (Era), Esr1 (gene 13982) (UniProt P19785). Kind of test: NVS_NR_mERa: NovaScreen (NVS) Nuclear Receptor Binding Assay for mouse Estrogen Receptor alpha (Era) (AID 2283378).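 Note: hit means loss of bound radioligand signal relative to DMSO.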 The gist of the method: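 Measurements come from scintillation counting after filtration, taken 18 hours after chemicals were added to a cell-free mouse Era preparation with radioligand. Screening was duplicate at 25 uM, with concurrent positive and negative controls and confirmatory concentration series for actives.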
On to `C=CCc1cc(S(=O)(=O)c2ccc(O)c(CC=C)c2)ccc1O`, for which the AC50 was 14.6 µM (active).
For `OCCOCCOCCO`, the molecule was called inactive.
Take `CCCCC(CC)C(=O)OCCOCCOCCOC(=O)C(CC)CCCC` (stereo not given): the call was inactive.
In the case of `CCCCCCCCCCCCCCCCOS(=O)(=O)O`, the concentration at half-maximal activity (AC50) is 7.04 µM (active).
For `c1ccc2c(c1)-c1cccc3c1c-2cc1ccccc13`, the molecule was called inactive.
